According to PubChem BioAssay AID2384 (Southern Research Specialized Biocontainment Screening …, 2010):
About 1,100 (48%) of roughly 2,300 compounds were called active. So high a share suggests a set chosen from earlier hits. This is one part of the list. Entries with a potency or affinity are not part of this list. A number with no mark means an inactive call. The rule behind the calls is not given here.

Assay: inhibitors in S. typhi counter-screen strain, dose response, counter-screen for PhoP regulon inhibitor project, fluorescence, 4 h (AID 2384)
Settings: S. typhi GFP reporter counter-screen; series mostly up to 150 µM; inhibition: at the top concentration

| SMILES | inhibition |
| --- | --- |
| Cc1ccc(N/N=C/c2ccncc2)cc1 | 5.95% |
| Cc1ccc(-c2ccccc2NC(=O)CS(=O)CC(=O)Nc2ccc(C)c(Cl)c2)o1 (stereo not drawn) | -36.7% |
| COc1ccc(-n2c3c(cc(C(=O)Nc4cccc(C)n4)c2=O)C(=O)CC(C)(C)C3)cc1 | 8.91% |
| CNc1nc(SC)n(C)c(=O)c1N=O | 28.2% |
| Cc1ccc(NC(=S)Nc2ccc(S(=O)(=O)Nc3ncccn3)cc2)cc1Cl | -48.7% |
| CCOC(=O)c1cc(-c2ccc(F)cc2)n(CCC(=O)NC2CCN(Cc3ccccc3)CC2)c1C | 16.4% |
| O=C(CCCCCn1c(=S)[nH]c2ccc(N3CCOCC3)cc2c1=O)NC1CCN(Cc2ccccc2)CC1 | 4.3% |
| Cc1ccc(CCNC(=O)C2CCN(S(=O)(=O)N3CCCC3)CC2)cc1 | 5.6% |
| Cc1c(C)n(C)c2ccc(C(=O)NCCCN3CCCC3)cc12 | 23.2% |
| CC1CCN(c2nc3ccc(C(=O)NCCCN4CCCCC4)cc3s2)CC1 | -15.2% |
| COCC1CCCN(Cc2cn[nH]c2-c2cc3ccccc3o2)C1 (stereo not drawn) | -4.44% |
| O=C(c1ccc2c3c(cccc13)CC2)C1CCCN(Cc2ncc[nH]2)C1 (stereo not drawn) | 5.85% |
| O=c1cc(-c2ccc(Cl)cc2)[nH][nH]1 | -29.4% |
| COc1ccc2c(c1)c1nc(SCC(C)C)n(CCO)c(=O)c1n2C | -6.72% |
| O=C(CN(C(=O)CNS(=O)(=O)c1ccccc1)C1CCCC1)NCc1ccco1 | 10.6% |
| CCn1c(CNC(=O)c2ccc(OC)cc2)nnc1SC | 13.5% |
| CN(C)S(=O)(=O)c1cccc(NC(=O)c2cnccn2)c1 | -8.09% |
| COc1ccc(C(=O)CSc2nnc(-c3cnccn3)n2Cc2ccco2)cc1 | -5.15% |
| CC(=O)Nc1ccccc1-c1nc2ccc(C(=O)N3CCN(c4cc(C)ccc4C)CC3)cc2[nH]c1=O | -15.4% |
| COc1cccc(/C=N/NC(=O)CSCC(=O)Nc2ccccc2)c1O | 35.8% |
| C/C(=N\NC(=O)c1c(Br)c(C)nn1C)c1ccc(NC(=O)c2ccoc2C)cc1 | -10.8% |
| COc1cccc(/C=N/NC(=O)C(=O)N2CCCC2)c1O | 36.2% |
| COc1cccc(/C=N/NC(=O)CO/N=C(\C)c2cccs2)c1OC | 1.19% |
| Cn1cc(C(=O)N/N=C/C(Br)=C/c2ccccc2)ccc1=O | -0.23% |
| O=C(Nc1ccc2[nH]c(=S)sc2c1)Nc1ccccc1F | 38.3% |
| CC1=C([N+](=O)[O-])C(c2cccc(Br)c2)C2=C(N1)c1ccccc1C2=O (stereo not drawn) | 3.59% |
| Cn1nnnc1SCc1nnc(-c2ccccc2Br)o1 | 25.7% |

| SMILES | inhibition |
| --- | --- |
| Cc1c(C)c2ccc(OC(C)C(=O)N[C@@H](Cc3c[nH]c4ccccc34)C(=O)O)c(C)c2oc1=O (stereo partly drawn) | 9.71% |
| COc1ccc(-c2nnn(-c3ccc(Cl)cc3Cl)c2N)cc1 | 15.7% |
| CC(=O)Oc1ccc(C(=O)Nc2ccc3c(c2)C(=O)N(CCC(=O)O)C3=O)cc1 | 19.9% |
| Cc1ccccc1-n1ncc2c([N+](=O)[O-])cc([N+](=O)[O-])cc21 | 22.4% |
| COc1cc(NS(=O)(=O)c2ccc(NC(=S)Nc3ccccc3)cc2)nc(OC)n1 | -64.8% |
| Cc1ccc(-n2[nH]c(C)c(C=NCc3ccncc3)c2=O)cc1 | -25.8% |
| Cc1[nH]n(-c2ccccc2)c(=O)c1C(c1cccc([N+](=O)[O-])c1O)c1c(C)[nH]n(-c2ccccc2)c1=O | 38.4% |
| COc1ccc(CCNC(=O)CSc2ccc(-c3ccncc3)nn2)cc1 | -28.5% |
| O=C(CCN1CCC(c2ccccc2)C1)c1ccc2c(c1)OCCO2 (stereo not drawn) | 32.1% |
| O=C(Nc1ccc2c(c1)OCCO2)C(=S)NCc1ccccc1 | -17.1% |
| Cc1ccc(N(C(=O)c2sc(C)nc2C)C(C(=O)NCc2ccco2)c2ccccc2)cc1 (stereo not drawn) | 20.7% |
| COc1ccc(C2=NN3C(=O)c4c(ccc(OC)c4OC)C3C2)cc1 (stereo not drawn) | 33.9% |
| O=c1ccnc(Sc2ncccc2[N+](=O)[O-])[nH]1 | 38.7% |
| O=[N+]([O-])c1cccnc1S(=O)(=O)c1ccccc1 | 5.22% |
| CC(=O)NS(=O)(=O)c1ccc(Nc2ccc([N+](=O)[O-])c3nonc23)cc1 | 2.51% |
| COc1ccc(CCN(C(=O)C(F)(F)F)C(C(=O)NC2CCCC2)c2cccs2)cc1 (stereo not drawn) | 3.89% |
| CCCCNC(=O)NS(=O)(=O)c1ccc(C(=O)OC)o1 | -10.3% |
| CC(C)OC(=O)c1cccc(C(=O)Oc2ccc(Br)cc2)n1 | -9.99% |
| Nc1ccc(S(=O)(=O)Nc2ccc(Cl)nn2)cc1 | -47% |
| CN1CCN(c2ccc(C(=O)c3cn(-c4ccc(F)c(Cl)c4)nn3)cc2)CC1 | 5.83% |
| CN1CCN(C2=Cc3cc(Cl)ccc3Sc3cc(F)ccc32)CC1 | 30% |
| CCc1nnc(NS(=O)(=O)c2ccc(N=Cc3c(C)[nH]n(-c4ccc(C)cc4)c3=O)cc2)s1 | 33% |
| COC(=O)C1=C(C)N(C2CCCC2)C(=O)C1(NC(C)=O)C(F)(F)F (stereo not drawn) | -13.7% |
| O=C(CN(Cc1ccco1)C(=O)CNS(=O)(=O)c1ccc(Cl)cc1)NCc1ccc(F)cc1 | -17.2% |
| CC(=O)c1ccc(OC(=O)c2cc3ccccc3oc2=O)cc1 | 14.8% |
| CN(C)CCN1C(=O)C(O)=C(C(=O)c2cc3ccccc3o2)C1c1ccccn1 (stereo not drawn) | -12.4% |
